High-throughput results deposited in PubChem BioAssay by National Center for Advancing Translational Sciences (NCATS).
p53null 39C kill: kills p53 null cells at the nonpermissive temperature | Potency, µM (highest dose often 46.1 µM), for the others: top-dose activity, negative = cell killing, most hits filed as cytotoxic | AID 904 | H1299 p53-null (neo) cells, 39C, ATPlite viability, 24 h | 55,000 compounds, 0.97% hits;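 also: 0% = DMSO only and -100% = full killing by 100 µM tamoxifen; nearly all actives have a fitted effect of over 50% in size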
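Cells seeded at 600/well, 37C overnight. Compound added (up to 46 uM), plates shifted to 39C for 24 hr. ATPlite added, luminescence read after 20 min at room temperature.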
SKOV3 invasion: inhibitors of ovarian cancer cell adhesion and invasion in omental model. SKOV3ip1-GFP adhesion/invasion on 3D omental model, fluorescence. Potency, µM (top dose mostly 45.8 µM), without a hit: top-dose activity change, negative = inhibition, actives largely listed as inhibitors. 46,000 compounds, 0.1% hits;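 also: plate controls were DMSO wells for no effect and tomatine positive control wells for full effect; nearly all actives have a fitted effect of over 65% in size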
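Adhesion/invasion was scored as fixed GFP-labeled SKOV3ip1 cell counts (488/509 nm), normalized to DMSO and tomatine controls. Cancer cells in serum-free medium, with four compound doses (0.36-46 umol/L), sat 2 hr at RT then 16 hr at 37 C on a 48 hr fibroblast/mesothelial/ECM culture.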
S16 viability: toxic to S16 Pmp22-F2sN Schwann cells | Potency, µM (top dose mostly 57.5 µM), for inactives: top-dose activity change, negative = cytotoxicity, hits mostly cytotoxic | S16 Pmp22-F2sN Schwann cells viability, CellTiter-Glo, 24 h | 43,000 compounds, 0.48% hits; also: nearly all actives have a fitted effect of over 65% in size
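S16 Pmp22-F2sN Schwann cells (500-1,000/well) in phenol-red-free DMEM with 10% FBS received 23 nL compound by pin tool for 24 h at 37 °C. Viability was then read as CellTiter-Glo luminescence after 15 min at room temperature.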
p53null 32C tox: selectivity test: cytotoxicity in p53 null cells, permissive temperature. H1299-neo p53 null cells, ATP luminescence, 24 h, 32C. Potency, µM (doses to about 46.1 µM), for inactives: top-dose activity change, negative = cytotoxicity, actives largely listed as cytotoxic. 55,000 compounds, 0.62% hits;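 also: 0% = DMSO only and -100% = full killing by 100 µM tamoxifen; nearly all actives have a fitted effect of over 55% in size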
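Cells lacking p53 (H1299-neo) are plated at 600 per well and allowed to settle overnight at 37C. Test compounds (up to 46 uM) are added and held 24 hours at 32C, then ATP is quantified by luminescence.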
mTORC1 inh: reduces mTORC1 signaling in Tsc2 and p53 null MEF cells. Tsc2-/- p53-/- MEF, phospho-rpS6 immunofluorescence/PI, 24 h. Potency, µM (top dose mostly 38.3 µM), inactives show top-dose activity change, negative = inhibition, usual class: inhibitors. 44,000 compounds, 0.78% hits. AID 493208;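 also: plate controls were DMSO for no effect and rapamycin for full effect; nearly all actives have a fitted effect of over 50% in size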
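Cell-based qHTS: Tsc2-/- p53-/- MEF, 24 h cpd, 37 °C; fix/perm, anti-phospho-S6 Alexa-488 + PI; Acumen 488 nm scan; pS6/PI ratio, % positive cells; rapamycin 7.5 nM = inhibition ref; PI count = viability.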
PMP22 txn prim: PMP22 gene transcription modulation; S16 Pmp22-F2sN Schwann cells (luciferase reporters placed in the Pmp22 gene), FLuc/NLuc coincidence luminescence, 24 h; Potency, µM (top dose mostly 57.5 µM), for the others: at the highest dose activity change, negative = inhibition, most hits filed as inhibitors; 43,000 compounds, 2% hits; active = clear falling dose curves in both reporters; inconclusive = both reporters move, but less clearly or upward; inactive = either reporter flat; the % is the NLuc reporter signal
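S16(c9) Schwann cells with FLuc/NLuc coincidence reporter in the Pmp22 3' UTR; compounds pin-transferred, 24 h at 37C. Dual-luciferase read: FLuc first, then NLuc after Stop&Glo, each 10 min at room temperature.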
Starred values were filed as active, the others as inactive; i = inactive; ? = inconclusive; . = not tested or not shown. Shown are actives, neighbours in structure and some others; about 3.1% of the full set was active somewhere. Unless noted, calls follow the shape of the dose curve; as a rule, active = well fitted curve in the direction sought with a large enough effect; inconclusive = small, poorly fitted or top-dose-only effect, or another doubt; inactive = no such curve, though single readings can be large; an effect the other way counts as inactive or inconclusive. Unless noted, % is scaled to controls: 0 for no effect and ±100 for the full control effect; potency is read from the fitted curve at half-maximal effect.

SMILES	p53null 39C kill	SKOV3 invasion	S16 viability	p53null 32C tox	mTORC1 inh	PMP22 txn prim
COc1ccc(S(=O)(=O)Nc2cccc(-c3ccc(N4CCC(C)CC4)nn3)c2)cc1OC	7.9µM*	-11%	.	3.2µM*	-6%	.
Nc1ccc2oc(-c3ccc4nc[nH]c4c3)nc2c1	13µM*	.	.	7.9µM*	.	.
CCC1CN(C(=O)NCc2ccc(F)cc2)c2cc(C)ccc2O1 (centres undefined)	71%	10%	8%	48%	21µM*	-1%
COc1cccc(CNc2ncnc3onc(C)c23)c1	6%	-2%	-13%	3%	-3%	?
O=C(Nc1noc2ccccc12)c1c(F)cccc1F	10µM*	-7%	2%	?	-2%	-10%
COc1ccccc1C1C=C(c2ccc(Cl)cc2)Nc2nc(-c3ccc(Cl)cc3)nn21 (centres undefined)	34%	-3%	-16%	20%	12µM*	?
Cc1ncc(CO)c2c1Oc1nc(-c3ccc(Cl)cc3)nc(SCC(=O)N3CCCCC3)c1C2	-23%	2%	?	-1%	-2%	?
CCCOc1cccc(C2c3c(-c4ccccc4O)n[nH]c3C(=O)N2Cc2ccco2)c1 (centres undefined)	18µM*	?	-2%	44%	15µM*	?
C[C@H](CCC(=O)O)[C@H]1CC[C@H]2[C@H]3[C@@H](CC[C@]12C)[C@@]1(C)CC[C@@H](O)C[C@H]1C[C@@H]3O	.	1%	.	.	.	.
Cc1cc(Nc2ccc(C(C)C)cc2)nc(-n2nc(C)cc2C)n1	31%	-17%	?	7%	-24%	?
Cc1ccc(/C=C/c2onc(C)c2S(=O)(=O)N2CCC(C(=O)Nc3cc(C)ccc3C)CC2)cc1	-8%	i	?	0%	5%	-19%
O=C(C1CCN(c2ncnc3c2nc2n3CCCCC2)CC1)N1CCN(c2cccc(Cl)c2)CC1	-23%	-30%	-28%	7%	-10%	?
O=C(NCc1cccc(F)c1)c1ccc(NC(=O)c2nsc3ccccc23)cc1	10µM*	-1%	?	?	3%	-5%
O=C(Nc1ccc(Cl)cc1)N1CCC(c2ccccc2)C1 (centres undefined)	?	-2%	-16%	4µM*	-5%	-17%
CCN(CC)CCn1c(=N)n(CC(O)COc2ccccc2C)c2ccccc21 (centres undefined)	18µM*	?	28µM*	-2%	12µM*	?
CCC(C)S(=O)(=O)c1oc(-c2cccs2)nc1S(=O)(=O)c1ccccc1 (centres undefined)	?	-20%	2.5µM*	25µM*	1.2µM*	1.4µM*
Cc1ccc(NC2=C/C(=N\S(=O)(=O)c3cccs3)c3ccccc3C2=O)c(C)c1	3.5µM*	.	.	3.5µM*	.	.
Cc1ccc2nc(/C(C#N)=C/c3ccc(-c4ccc(F)cc4F)o3)[nH]c2c1	7.9µM*	-11%	-2%	-16%	-7%	-38%
CCOc1ccccc1N1CC(c2nc3ccccc3n2CCOc2ccc(C(C)(C)C)cc2)CC1=O (centres undefined)	20µM*	-8%	13%	?	?	-21%
CCOC(=O)COc1ccc(/C=C(\C#N)c2nc3ccc(C)cc3[nH]2)cc1OC	?	-7%	8.9µM*	?	-6%	8.9µM*
CCSc1ccccc1C(=O)Nc1ccc(-c2nc3ccccc3s2)c(O)c1	-24%	i	?	-10%	2.9µM*	-20%
COc1ccccc1CCNC(=O)C1CCN(c2nnc(C)c3c(C)n(-c4ccc(C)cc4)nc23)CC1	10µM*	?	?	-13%	-9%	?
CCC(C(=O)NC1CCCCC1)n1c(SCc2cccc(C)c2)nc2ccncc21 (centres undefined)	7.9µM*	i	-12%	13µM*	-7%	?
CCOCCCNC(=O)c1ccc(Cn2c(=O)c3cccn3c3cccnc32)cc1	-13%	-9%	21%	19%	-15%	11µM*
CCC(Sc1nnc(C)n2c1cc1occc12)C(=O)Nc1ccccc1OC (centres undefined)	-2%	-2%	-27%	-5%	0%	?
SMILES	p53null 39C kill	SKOV3 invasion	S16 viability	p53null 32C tox	mTORC1 inh	PMP22 txn prim
CCCCCCCN(CC)CCCC(O)c1ccc(NS(C)(=O)=O)cc1 (centres undefined)	.	-3%	.	.	.	.
COc1ccc(CNS(=O)(=O)c2ccc(-c3cc(C(F)(F)F)on3)s2)cc1OC	-4%	-2%	?	-2%	-10%	20µM*
CCN1CCC(N(Cc2ccc3c(c2)OCO3)C(=O)Nc2cc(F)ccc2F)CC1	-5%	1%	6%	-2%	3%	-16%
Cc1ccc(Cl)cc1NC(=O)CN1C(=O)c2cccc3cccc1c23	-9%	5%	9%	7%	-5%	?
O=C(Nc1ccc(F)cc1)c1csc2c1CCCCC2	?	16%	-14%	16µM*	?	-19%
Cc1cc(C)c(-c2n[nH]c3c2C(c2ccccc2F)N(Cc2ccco2)C3=O)c(O)c1 (centres undefined)	16µM*	-22%	-15%	14%	13µM*	?
COc1ccc(-c2noc(-c3cccc(OC)c3OC)n2)cc1	18µM*	-2%	3%	13µM*	-14%	0%
